# ST2 IL33 inh = inhibitors of human ST2 (IL1RL1) binding to IL-33, primary screen, biochemical, AlphaLISA | inhibition, % for hits at 17 µM | Interleukin-1 receptor-like 1 (Homo sapiens), Q01638 | hit rate 2.3% among 78,000 | AID 1259354, 2018 | AlphaLISA ST2-Fc/biotin-IL-33 interaction, 1 h; in the data active = inhibition above about 30%
# Target sequence (Q01638 whole entry, looked up): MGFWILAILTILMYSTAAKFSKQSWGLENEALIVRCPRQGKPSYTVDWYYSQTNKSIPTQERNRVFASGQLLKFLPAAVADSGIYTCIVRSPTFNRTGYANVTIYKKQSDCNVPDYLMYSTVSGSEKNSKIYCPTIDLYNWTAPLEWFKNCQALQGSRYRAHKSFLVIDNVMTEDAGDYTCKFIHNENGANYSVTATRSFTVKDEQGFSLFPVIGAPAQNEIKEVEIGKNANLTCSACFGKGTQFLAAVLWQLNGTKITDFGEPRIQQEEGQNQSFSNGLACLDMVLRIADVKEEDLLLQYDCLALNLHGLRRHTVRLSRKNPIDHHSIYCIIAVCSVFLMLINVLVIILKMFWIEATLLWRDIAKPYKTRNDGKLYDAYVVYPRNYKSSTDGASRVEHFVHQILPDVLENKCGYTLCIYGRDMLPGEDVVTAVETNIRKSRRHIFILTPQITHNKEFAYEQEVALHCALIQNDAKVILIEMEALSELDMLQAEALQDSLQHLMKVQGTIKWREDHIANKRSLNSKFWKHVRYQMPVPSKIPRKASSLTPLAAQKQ
# Numbers stand for hits; - = inactive; ! = a repeat was not active. This excerpt belongs to a sample that is enriched for hits.
SMILES,ST2 IL33 inh
c1cn(-c2ccc(-c3noc([C@@H]4CCCN4C4CCOCC4)n3)cn2)cn1,-
O=c1c2oc3ccccc3c2ncn1Cc1cccnc1,-
O=C(COc1ccc([N+](=O)[O-])cc1)Nc1ccc(I)cc1Cl,-
COc1ccc(C2SCCN2S(=O)(=O)c2ccc(Br)cc2)cc1[N+](=O)[O-] (stereo not drawn),-
Nc1nnc(-c2ccccc2)o1,-
COc1cc(OC)c(OC)cc1CN1CCN(c2cc(C)ccc2C)CC1,35%
N#CC1CC(c2ccccc2)=NN1c1ccccc1 (stereo not drawn),96.0%
CN1CC=C2C(C#N)=C(N)C(C#N)(C#N)C(c3cccc(O)c3)C2C1 (stereo not drawn),-
COc1ccc2oc(=Nc3ccccc3OC)c(C(N)=O)cc2c1,-
Nc1c(S(=O)(=O)O)cc(Nc2ccc(Nc3nc(Cl)nc(Nc4ccc(S(=O)(=O)O)cc4)n3)c(S(=O)(=O)O)c2)c2c1C(=O)c1ccccc1C2=O,81%
COc1cc(/C=C(\C#N)c2nc3ccc(C)cc3[nH]2)cc(OC)c1O,34%
COc1ccccc1N1CCC(N2CC[C@H](CO)[C@H](O)C2)CC1,-
O=C(Nc1ccc2nsnc2c1)N1CCCCCC1,-
COC(=O)c1ccc(C(=O)Nc2nc3ccc4sc(C)nc4c3s2)cc1,36.0%
Cc1ccccc1NC(=O)c1ccc(C(=O)Nc2ccccc2C)cc1,-
O=c1oc2ccccc2cc1-c1nc(-c2cccs2)cs1,51.0%
Oc1ccc(-c2[nH]ncc2Oc2ccccc2)c(O)c1,-
Cc1cc2c(cc1C(=O)N1CCOC(c3ccc(Cl)cc3)C1)OCCO2 (stereo not drawn),-
O=C(COc1ccccc1)Nc1cnn(CC(=O)N2CCC3(C=Cc4ccccc43)CC2)c1,-
COc1ccc(OC)c(S(=O)(=O)N2CCN(c3nc(C)cc(N(C)C)n3)CC2)c1,-
CCc1cccc(C)c1NC(=O)c1ccc(C)c(Cl)c1,-
Cc1nc(N[C@@H](CO)Cc2ccccc2)c2cnn(C)c2n1,-
COc1ccc(Nc2cc(C)nc(Nc3ccc(NC(=O)C4CCCCC4)cc3)n2)cc1,34%
OC[C@@H](Cc1ccccc1)n1cnnc1,-
Cc1[nH]nc2c1C(c1cccc3ccccc13)CC(=O)N2 (stereo not drawn),-
SMILES,ST2 IL33 inh
COc1ccc(CCNC(=O)CC(c2ccccc2)c2ccccc2)cc1OC,-
Cc1ccc(C2C(=O)N(C3CCCC3)CC(=O)N2C2CC2)cc1 (stereo not drawn),-
COc1ccc(-c2c3c(=O)n(C)c(=O)n(C)c3c3c(-c4ccccc4)cc(C)nn23)cc1,31.0%
O=C(Nc1nc2ccccc2s1)c1cccc2ccccc12,-
CC1=C(C(=O)Nc2ccccn2)C(c2ccc([N+](=O)[O-])cc2)C2=C(CC(C)(C)CC2=O)N1 (stereo not drawn),-
CN1CCCN(Cc2ccc(F)cc2F)CC1,-
COc1cccc(C=Nc2ccc(S(=O)(=O)Nc3cc(C)on3)cc2)c1O,-
C=CCn1c(C)nc2c(sc3nc4c(cc32)COC(C)(C)C4)c1=O,-
O[C@H]1[C@H](NCc2ccc(OC(F)(F)F)cc2)[C@H]2CO[C@H](O2)[C@@H]1N1CCOCC1,64%
CCOC(=O)C1=C(C)NC2=C(C(=O)C(C(=O)OC)C(C)C2)C1c1coc2ccc(C)cc2c1=O (stereo not drawn),-
COc1ccc(Nc2cc(C)nc3c(C)c(C)ccc23)cc1,-
Cc1ccc(/C=C2\N=C(c3ccc(I)cc3)OC2=O)o1,47%
Cc1cc(CNC(=O)c2ccc(-n3cnnn3)cc2)c2[nH]c(C)c(C)c2c1,-
O=C(COc1ccc(Br)cc1)Nc1cc(Cl)ccc1Cl,-
O=S(=O)(Nc1ccccc1)c1cccc2cccnc12,-
O=C1C(=Cc2cccn2-c2ccc(Cl)cc2)C(=O)c2ccccc21,-
COc1ccc(OC)c(CNc2ccc3c(c2)ncn3C)c1,36.0%!
Cc1c(C(=O)NCc2cccnc2)sc2ncnc(N3CCN(c4ccccn4)CC3)c12,-
Cc1nn(-c2ccccn2)c2c1C(=O)/C(=C/Nc1ccc([N+](=O)[O-])cc1Br)CC2,-
O=C1CSC(c2cccc(Cl)c2Cl)N1c1ccc(O)cc1 (stereo not drawn),-
COc1ccc(C[C@H](NC(=O)C2=C[C@@H](NC(=O)c3ccc(C)cc3)[C@@H](O)[C@H](O)C2)C(N)=O)cc1,-
c1ccc(COc2cccc(CN3CCN(c4ncccn4)CC3)c2)cc1,-
Cc1ccc(C2=N/C(=C\c3cccnc3)C(=O)O2)cc1[N+](=O)[O-],-
Cc1ccc(COc2ccc(/C=C3\SC(=O)N(CC(=O)N4CCOCC4)C3=O)cc2)cc1,-
O=C1NN(c2cc(Cl)cc(Cl)c2)C(=O)/C1=C\c1cccn1-c1ccc([N+](=O)[O-])cc1,-
SMILES,ST2 IL33 inh
CC(C)C(NS(=O)(=O)c1cccc2nsnc12)C(=O)N1CCCCCC1 (stereo not drawn),-
Cc1ccc(NC(=O)c2cccc([N+](=O)[O-])c2)cc1C,-
Brc1ccc2nc(-c3ccccn3)c(Nc3ccccc3)n2c1,-
Clc1ccccc1-n1ncnc1-c1ccc(Br)cc1,-
COc1ccc(-c2cc(C(N)=O)on2)c(OC)c1,-
Cc1ccccc1Cn1c(=O)n(CCCC(=O)NCc2ccco2)c(=O)c2sccc21,33%!
CCN1C(=O)c2ccc(Br)cc2C1=O,-
Cc1c(C(c2ccccc2)c2c(C)n(C)n(-c3ccccc3)c2=O)c(=O)n(-c2ccccc2)n1C,-
CC(C)Cc1nc([C@H]2CCC(=O)N2)n(-c2ccc3c(c2)OCCO3)n1,-
CCCOc1ccc(/C=C2\N=C(c3cccc([N+](=O)[O-])c3)OC2=O)cc1OC,-
COc1cc([N+](=O)[O-])ccc1NC(=O)COc1ccc(Br)cc1C,-
COc1ccc(CN2C[C@H](O)C[C@H]2c2nc(-c3ccccc3)no2)c(OC)c1OC,-
COc1ccc(Cl)cc1NC(=O)CCC1CCCN(C2Cc3ccccc3C2)C1 (stereo not drawn),-
O=C(NCc1ccccc1)NS(=O)(=O)c1ccccc1Cl,-
COCC1=C2/C(=C\C3(C)CCC(O)(O3)[C@](C)(O)C[C@@H]2OC(C)=O)OC1=O (stereo partly drawn),-
Nc1ccc(N)c2c1C(=O)c1c(N)ccc(N)c1C2=O,94%
CC(C)c1ccc(NC(=O)c2ccc3c(c2)NC(=O)C2CCCCN32)cc1 (stereo not drawn),99%
Cc1ccc(Nc2cc(C)nc(Nc3ccc(NC(=O)Cc4ccccc4)cc3)n2)cc1,-
CCCOc1ccc(N2C(=O)C3C(C2=O)C2C=CC3C23CC3)cc1 (stereo not drawn),-
CCCN1CCC(N2CCN(S(=O)(=O)Cc3ccccc3)CC2)CC1,-
O=C(O)CCCC(=O)NC1CCCCCCC1,-
Cc1cc(Br)c(S(=O)(=O)N2CCN(c3ccccc3)CC2)cc1C,-
COc1ccccc1N1CCN([C@H]2[C@@H]3OC[C@@H](O3)[C@@H](NCc3cnc4ccccc4c3)[C@@H]2O)CC1,30%
O=C(Cc1cccs1)Nc1ccccc1NC(=O)Cc1cccs1,-
C=CCn1cnc2c(cnn2-c2ccc(F)cc2)c1=O,-
COc1cc(/C=C2/SC(=Nc3ccccc3)NC2=O)ccc1O,38.0%

# Screens as filed in PubChem.
